PubChem BioAssay (NCATS)
Inconclusive results are not listed. Activity calls are given as the source filed them. Unless noted, calls follow the shape of the dose curve; as a rule, active = well fitted curve in the direction sought with a large enough effect; inconclusive = small, poorly fitted or top-dose-only effect, or another doubt; inactive = no such curve, though single readings can be large; an effect the other way counts as inactive or inconclusive.

Experiments:
[1] = Cell Proliferation Assay Versus the ED40515 IL2 Dependent ATL cell lines (AID 1053195; calls by dose curve); details: ED40515 IL2-dependent ATL cells
Method in brief: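 CellTiter-Glo luminescence (15 min, RT) measured viability after 48 hours at 37C; cells were ED40515 +IL2, 1000/well, in phenol red-free RPMI with 5% FBS. Controls: DMSO and 9.2 uM bortezomib.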

[2] = High-throughput drug toxicity screening in the BPDCN cell line Gen2.2 (AID 1224824; call rule not given here;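 also: cells exposed to compounds for 48 h before reading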); details: Gen2.2 BPDCN cells; at 45.8 µM (top of the series) unless noted
Method in brief: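 Readout is ATP luminescence from Gen2.2 cells after two days of drug exposure in serum-containing medium at 37 °C. Values express percent activity, with vehicle defining full signal and 9.2 uM bortezomib defining zero.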

[3] = High-throughput drug toxicity screening in the BPDCN cell line Cal-1 (AID 1224825; call rule not given here); details: Cal-1 BPDCN cell viability, qHTS; at 45.8 µM (top of the series) unless noted
Method in brief: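 Viability of the BPDCN line Cal-1 is measured as ATP-based luminescence (CellTiter-Glo) following 48 h incubation with compounds. Percent activity uses DMSO-treated wells as 100% and 9.2 uM bortezomib as 0%.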

[4] = qHTS assay for measurement of the activity of small molecule inhibitors on Zika virus induced Caspase-3 activity in human iPSC derived neural progenitor cells (hNPCs) (AID 1224857); details: hNPCs ZIKV-induced caspase-3/7, Caspase-Glo luminescence, 6 h; series mostly up to 45.7 µM; also: % of control where 0% means no effect; nearly all actives have a fitted effect of over 65% in size
Method in brief: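 Cells were plated at 350 per well and grown 16 to 20 hours. Compound pretreatment lasted one hour, after which ZIKV (2 FFU/cell) was added for 6 hours. Percent inhibition was normalized between uninfected and infected controls.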

[5] = qHTS assay for measurement of the activity of small molecule inhibitors on Zika virus induced Caspase-3 activity in human astrocytoma cells (AID 1224859); details: SNB-19 ZIKV-induced caspase-3/7, luminescence, 6 h; series mostly up to 45.7 µM;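 also: plate controls were ZIKV-infected untreated cells for no effect and uninfected cells for full effect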
Method in brief: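 Percent inhibition of virus-induced caspase-3/7 signal is calculated against uninfected and ZIKV-infected control cells. Cells are SNB-19, infected at 2 FFU/cell for 6 h after 1 h compound exposure.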

[6] = qHTS Screen of the MIPE 4.0 Collection Against Ewings Sarcoma (RDES) (AID 1259252); details: RD-ES Ewing sarcoma viability, CellTiter-Glo, 48 h; series mostly up to 45.8 µM; also: nearly all actives have a fitted effect of over 35% in size; also: potency is read from the fitted curve at half-maximal effect
Method in brief: (§1)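 Measured: ATP luminescence (CellTiter-Glo) 10 min after reagent addition, following 48 h drug treatment. Relative luciferase units converted to percent activity, with no-cell wells as full and DMSO wells as zero inhibition.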

[7] = qHTS Screen of the MIPE 4.0 Collection Against Ewings Sarcoma (TC71) (AID 1259253); details: TC71 Ewing sarcoma viability, CellTiter-Glo, 48 h; series mostly up to 45.8 µM; also: nearly all actives have a fitted effect of over 40% in size; also: potency is read from the fitted curve at half-maximal effect
Method in brief: as §1

[8] = qHTS Screen of the MIPE 4.0 Collection Against Ewings Sarcoma (EW8) (AID 1259255); details: EW8 Ewing sarcoma viability, CellTiter-Glo, 48 h; series mostly up to 45.8 µM; also: nearly all actives have a fitted effect of over 35% in size; also: potency is read from the fitted curve at half-maximal effect;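 as to viability: 100% = DMSO-treated cells and 0% = medium-only wells without cells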
Method in brief: as §1

[9] = qHTS Screen of the MIPE 4.0 Collection Against Ewings Sarcoma (TC32) (AID 1259256); details: TC32 Ewing sarcoma viability, CellTiter-Glo, 48 h; series mostly up to 45.8 µM; also: nearly all actives have a fitted effect of over 45% in size; also: potency is read from the fitted curve at half-maximal effect
Method in brief: as §1

[10] = Identifying Small Molecule Inhibitors of Pancreatic Cancer Stem Cells (SN12C, Adherent) (AID 1259358); details: viability/growth inhibition; series mostly up to 46.1 µM;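 also: cell survival measured after 48 h of compound exposure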; also: potency is read from the fitted curve at half-maximal effect
Method in brief: (§2)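 After a 4 h attachment period, compounds were pinned into wells and cultures held 48 h under standard incubator conditions. Viability was then measured as CellTiter-Glo luminescence following 10 min at room temperature.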

[11] = Identifying Small Molecule Inhibitors of Pancreatic Cancer Stem Cells (SN12C, Spheroid) (AID 1259360); details: Potency: SN12C spheroid viability; series mostly up to 46.1 µM; also: potency is read from the fitted curve at half-maximal effect;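 as to viability (% of control): 100% = DMSO-treated cells and 0% = wells without cells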
Method in brief: (§3)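 Spheroids grown 14 days in stem cell media on hydrogel-coated nonadherent plates; 2D lines seeded directly. Compounds added after 4 h attachment, 48 h at 37C, 5% CO2; CellTiter-Glo luminescence normalized to DMSO (no inhibition) and no-cell wells (full inhibition).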

[12] = P-glycoprotein substrates identified in KB-3-1 adenocarcinoma cell line, qHTS therapeutic library screen (AID 1346986); details: KB-3-1 parental cells viability, CellTiter-Glo, 72 h; series mostly up to 44.5 µM;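 also: potency is read from the fitted curve at half-maximal effect; potency is for cytotoxicity meaning loss of cell viability; nearly all actives have a fitted effect of over 60% in size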
Method in brief: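 Using luminescence to quantify ATP, parental and P-gp-overexpressing KB cells were compared after 72 h compound titration. KB-8-5-11 was also run with the P-gp inhibitor tariquidar.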

[13] = P-glycoprotein substrates identified in KB-8-5-11 adenocarcinoma cell line, qHTS therapeutic library screen (AID 1346987); details: KB-8-5-11 (P-gp overexpressing) viability, CellTiter-Glo, 72 h; series mostly up to 44.5 µM; also: nearly all actives have a fitted effect of over 65% in size; also: potency is read from the fitted curve at half-maximal effect
Method in brief: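 Human cervical adenocarcinoma KB-8-5-11 cells, selected in colchicine to over-express P-gp and assayed without it, were exposed for 72 h to titrated compounds. An ATP-based luminescent viability signal gave AC50.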

[14] = Identifying Small Molecule Inhibitors of Pancreatic Cancer Stem Cells (A278, Adherent) (AID 1259361); details: series mostly up to 46.1 µM;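 also: viability read after 48 h compound exposure; nearly all actives have a fitted effect of over 35% in size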;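 as to viability (% of control): 100% = DMSO-treated cells and 0% = cell-free media-only wells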
Method in brief: as §2

[15] = Identifying Small Molecule Inhibitors of Pancreatic Cancer Stem Cells (Panc1, Adherent) (AID 1259362); details: Potency: viability; series mostly up to 46.1 µM; also: potency is read from the fitted curve at half-maximal effect;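 as to viability, % of control: compound exposure lasted 48 h before the viability read; plate controls were DMSO-treated cells for no effect and cell-free media wells for full effect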
Method in brief: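 Viability is scored by CellTiter-Glo luminescence 48 h after dosing, expressed as percent activity against vehicle and no-cell references. Spheroid formats rely on cells cultured 14 days in stem cell media beforehand.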

[16] = qHTS assay to identify small molecule inhibitors of chordoma cells - UCH-1 (AID 1259355); details: UCH-1 chordoma viability, CellTiter-Glo, 48 h, combination, with auranofin plus four topoisomerase inhibitors; series mostly up to 46.1 µM; also: % is scaled to controls: 0 for no effect and ±100 for the full control effect; nearly all actives have a fitted effect of over 55% in size
Method in brief: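 A 48hr growth-inhibition format: each drug tested at 15 concentrations together with added auranofin, camptothecin, doxorubicin, rubitecan and topotecan, with cell viability quantified as CellTiter-Glo luminescence.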

[17] = qHTS assay to identify small molecule inhibitors of chordoma cells - UCH-2 (AID 1259356); details: UCH-2 chordoma viability, CellTiter-Glo ATP luminescence, 48 h; series mostly up to 46.1 µM; also: % is scaled to controls: 0 for no effect and ±100 for the full control effect
[18] = Identifying Small Molecule Inhibitors of Pancreatic Cancer Stem Cells (A2780, Spheroid) (AID 1259357); details: Potency: A2780 spheroid viability; series mostly up to 46.1 µM; also: potency is read from the fitted curve at half-maximal effect;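 also: spheroids pre-formed over 14 days in stem cell medium on hydrogel; compound exposure lasted 48 h before the ATP luminescence read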
Method in brief: as §3

SMILES	Potency [1]	cell viability, % of control (lower = more cytotoxic) [2]	viability (% of control) [3]	Potency [4]	Potency [5]	Potency [6]	Potency [7]	Potency [8]	Potency [9]	Potency [10]	Potency [11]	Potency [12]	Potency [13]	IC50 (viability decrease) [14]	Potency [15]	Potency [16]	outcome [17]	Potency [18]
Cc1cc([C@@H](C)Nc2ccccc2C(=O)O)c2nc(N3CCOCC3)cc(=O)n2c1	1.05 µM (active)	13.7% [at 92.2 µM]	27.7% [at 92.2 µM]	inactive	inactive	3.03 µM (active)	34 µM (active)	42.9 µM (active)	34 µM (active)	9.35 µM (active)	14.8 µM (active)	–	–	–	–	–	–	–
CCOc1cc(N2CCC(O)CC2)ccc1Nc1ncc2c(n1)N(C)c1ccccc1C(=O)N2C	11.8 µM (active)	6.39%	2.19%	inactive	inactive	20.9 µM (active)	16.6 µM (active)	23.5 µM (active)	16.6 µM (active)	–	–	8.2 µM (active)	18.4 µM (active)	–	–	–	–	–
CN(C)C(=O)c1ccc(S(=O)(=O)c2ccc(NC(=O)[C@@](C)(O)C(F)(F)F)c(Cl)c2)cc1	0.332 µM (active)	41.1%	20.3%	inactive	inactive	20.9 µM (active)	–	inactive	–	inactive	–	–	–	–	–	–	–	–
COc1ccc(C2=N[C@H](c3ccc(Cl)cc3)[C@H](c3ccc(Cl)cc3)N2C(=O)N2CCNC(=O)C2)c(OC(C)C)c1	20.9 µM (active)	4.67%	4.23%	inactive	inactive	18.7 µM (active)	–	5.26 µM (active)	16.6 µM (active)	–	inactive	–	–	18.7 µM (active)	inactive	–	–	–
Cn1cnc2c(F)c(Nc3ccc(Br)cc3Cl)c(C(=O)NOCCO)cc21	16.6 µM (active)	4.9%	23.1%	inactive	inactive	–	16.6 µM (active)	2.64 µM (active)	20.9 µM (active)	1.18 µM (active)	–	–	inactive	–	–	–	–	–
CCN(c1ccccc1)c1cc(NC)[n+](C)c(C)n1	18.7 µM (active)	138%	119%	inactive	inactive	7.43 µM (active)	inactive	inactive	16.6 µM (active)	inactive	inactive	–	inactive	inactive	inactive	–	–	–
Clc1ccc(Nc2nnc(Cc3ccncc3)c3ccccc23)cc1	37.2 µM (active)	117%	68.2%	inactive	inactive	2.96 µM (active)	20.9 µM (active)	–	26.4 µM (active)	inactive	–	–	inactive	inactive	–	inactive	inactive	–
O=C(Nc1cccnc1)N1CCC(Cc2cccc(Oc3ccc(C(F)(F)F)cn3)c2)CC1	5.9 µM (active)	147%	52.7%	inactive	inactive	18.7 µM (active)	16.6 µM (active)	–	–	inactive	inactive	–	–	–	–	–	–	18.7 µM (active)
OC[C@H](Cc1ccccc1)Nc1nc(Oc2ccc3c(c2)CCC3)nc2c1ncn2Cc1ccc(-c2ccccc2)cc1	13.2 µM (active)	408%	56.2%	inactive	inactive	14.8 µM (active)	–	–	6.62 µM (active)	inactive	–	–	–	–	1.32 µM (active)	–	–	–
CS(=O)(=O)Oc1ccc2c(NC(N)=O)c(C(=O)c3ccc(Cl)cc3Cl)oc2c1	16.6 µM (active)	153%	13.2%	inactive	inactive	11.8 µM (active)	–	23.5 µM (active)	–	inactive	inactive	–	inactive	–	–	–	–	11.8 µM (active)
COc1ccc(-c2c(-c3ccc(O)cc3O)n[nH]c2C)cc1	2.09 µM (active)	96.4% [at 92.2 µM]	61.9% [at 92.2 µM]	inactive	inactive	–	–	–	inactive	inactive	inactive	–	–	26.4 µM (active)	–	–	–	inactive
CC(C)OC(=O)C1=CN(C(=O)c2ccc(F)c(F)c2)CC(C)(C)c2c1[nH]c1ccccc21	4.18 µM (active)	115%	108%	inactive	inactive	inactive	inactive	inactive	inactive	inactive	inactive	–	inactive	inactive	–	–	–	–
Cc1c(CCOc2ccc(C(=O)O)cc2)c2cc(Cl)ccc2n1C(c1ccccc1)c1ccccc1	23.5 µM (active)	222%	96.5%	inactive	inactive	18.7 µM (active)	–	14.8 µM (active)	10.5 µM (active)	inactive	inactive	–	inactive	inactive	–	–	–	–
COc1ccc2c3n(c(=NC(=O)c4cccnc4)nc2c1OC)CCN3	4.18 µM (active)	9.57%	12.7%	inactive	inactive	2.09 µM (active)	10.5 µM (active)	20.9 µM (active)	8.33 µM (active)	3.72 µM (active)	5.9 µM (active)	–	0.651 µM (active)	–	2.35 µM (active)	–	–	3.32 µM (active)
CCOc1ccc(Cc2cc([C@@H]3O[C@H](CO)[C@@H](O)[C@H](O)[C@@H]3O)ccc2Cl)cc1	4.69 µM (active)	55.1%	19.9%	inactive	inactive	–	–	inactive	–	–	inactive	–	inactive	–	–	–	–	inactive
